Screening data deposited in PubChem by Broad Institute.
BL2 CD40 inh: inhibitors of CD40-induced NF-kB signaling, primary screen, BL2 cells, luciferase reporter, single point; inhibition, % at 10 µM; hit rate 0.94% among 83,000; AID 1053188, 2014; CD40L-induced, 4 h;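 active = mean inhibition of at least 50% with a set share of replicates also reaching that level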;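 note: 0% = neutral control wells and 100% = IKK inhibitor VII at 50 µM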
* marks the source's active call; other numbers are inactive results; ! = repeats disagree; [ ] = remark or other dose. The full list was thinned out, with hits kept by preference.

SMILES | BL2 CD40 inh
COc1ccccc1NC(=O)N(C)C[C@H]1OCc2ccccc2-c2ccccc2C(=O)N([C@H](C)CO)C[C@@H]1C | -5.6
COc1cccc(-c2ccc([C@@H]3[C@@H](CO)N4C(=O)CNC[C@H]34)cc2)c1 | -12.0[25 µM]
COc1ccc(C(=O)Nc2ccc(NC(C)=O)cc2)cc1S(=O)(=O)N1CCCC1 | -0.8
O=C(Nc1cc(=O)[nH]c2nc(-c3ccc(Cl)cc3)nn12)c1ccccc1 | 11.6
C=C[C@@]1(C)CC(=O)[C@]2(O)[C@@]3(C)[C@@H](O)CCC(C)(C)[C@@H]3[C@H](O)[C@H](OC(=O)CCCN3CCN(C)CC3)[C@@]2(C)O1 | -13.4[25 µM]
O=C(C[C@@H]1C[C@H]2c3cc(NC(=O)c4cccnc4)ccc3O[C@H]2[C@H](CO)O1)NC1CCCC1 | -0.2
Cc1ccc(-c2cc(-c3ccccc3)c(C#N)c(N)n2)o1 | 46.1*
Cn1nc(C(=O)NNC(=O)c2ccc(Cl)cc2)ccc1=O | 0.4
CC(=O)N(C)C[C@@H]1Oc2c(NC(=O)NC(C)C)cccc2C(=O)N(C)C[C@H]1C | 0.7
C[C@@H]1CN([C@H](C)CO)C(=O)c2ccccc2-c2ccccc2CO[C@@H]1CN(C)S(=O)(=O)c1ccccc1F | -3.3
OCCOCCN1CCN(C(c2ccccc2)c2ccc(Cl)cc2)CC1 (stereo not drawn) | 15.8
CCCC#Cc1ccc([C@@H]2[C@@H](C#N)N(S(=O)(=O)c3cccc(F)c3)[C@H]2CO)cc1 | 9.5[25 µM]
COc1ccc(CN2[C@@H](CO)[C@@H]3c4ccccc4N(C(=O)Nc4ccc(F)cc4)C[C@@H]32)cc1 | -18.7[25 µM]
COCC(=O)Nc1ccc2c(c1)[C@@H]1C[C@H](CC(=O)N3CCOCC3)O[C@@H](CO)[C@@H]1O2 | -6.7[25 µM]
O=C(C1CCCCC1)N1C[C@@H]2[C@H](c3ccccc31)[C@@H](CO)N2CC1CCOCC1 | -15.4[25 µM]
C/C=C/c1ccc(C2[C@@H]3CN(C(=O)Nc4ccccc4F)C[C@H]2N3)cc1 (stereo partly drawn) | -3.8[25 µM]
C[C@@H]1CN([C@H](C)CO)C(=O)c2cccc(NC(=O)CCCCCC(=O)Nc3ccccc3N)c2O[C@@H]1CN(C)S(=O)(=O)c1cn(C)cn1 | -8.5[25 µM]
OC(COc1ccc2ccccc2c1)CN1CCCC1 (stereo not drawn) | -35.6
N#C[C@H]1[C@@H](c2ccc(C#Cc3cccc(F)c3)cc2)[C@H](CO)N1C(=O)C1CCCC1 | -6.0
C/C=C/c1ccc([C@H]2[C@@H](CO)N(c3ncc(CC)s3)[C@H]2C#N)cc1 | 45.0[25 µM]
O=S(=O)(c1ccc(-c2ccccc2)cc1)N1[C@@H]2CNC[C@H]1C2c1ccc(-c2cccnc2)cc1 (stereo partly drawn) | -5.5
O=C(NC1CCC1)[C@@H]1[C@@H](CO)[C@@H]2Cn3c(ccc(C4=CCCCC4)c3=O)[C@H]1N2CC1CC1 | -4.4
CCCCCC(=O)Nc1cccc2ccccc12 | -12.6
COc1ccc(CN(C)C[C@H]2OCCCC[C@H](C)Oc3ccc(NS(=O)(=O)c4ccc(Cl)cc4)cc3C(=O)N([C@H](C)CO)C[C@H]2C)cc1 | 62.5*
CCCC(=O)N1CC2(C1)CN(S(=O)(=O)c1ccc(C)cc1)[C@H](CO)c1[nH]c3cc(OC)ccc3c12 | 1.4[25 µM]
SMILES | BL2 CD40 inh
O=C(Cc1ccccn1)N1CC(=O)N2[C@H](CO)[C@@H](c3ccc(C#CC4CCCC4)cc3)[C@@H]2C1 | -0.2
C[C@@H]1CCCCO[C@H](CN(C)Cc2ccc(C(=O)O)cc2)[C@H](C)CN([C@@H](C)CO)C(=O)c2cc(N(C)C)ccc2O1 | 0.6[25 µM]
O=C(CN1CCC(C(=O)c2ccc3c(c2)OCCO3)CC1)NC1CCCC1 | 15.7
COc1cccc(NC(=O)C[C@H]2CC[C@H]3[C@@H](COc4ccc(NC(=O)C5CCC5)cc4C(=O)N3C)O2)c1 | -2.5
CC(=O)Nc1ccc(S(=O)(=O)N(CCCN2CCOCC2)Cc2cccs2)cc1 | 3.1
O=C(Nc1ccc(F)cc1)N1CCCCN2[C@@H](CO)[C@@H](c3ccc(C#Cc4ccccc4)cc3)[C@@H]2C1 | 62.6*
CC(C)C#Cc1ccc([C@H]2[C@@H](CO)N(C(=O)c3ccccn3)[C@H]2C#N)cc1 | 60.3*[25 µM]
N#C[C@@H]1[C@H](c2ccc(C#Cc3ccc(F)cc3)cc2)[C@@H](CO)N1C(=O)C1CC1 | 72.5*
CO[C@@H](CN(C)S(=O)(=O)c1ccc(Cl)cc1)[C@@H](C)CN(Cc1ccccc1Cl)[C@H](C)CO | 2.3
CC(=O)Nc1ccc(SC(Sc2ccc(NC(C)=O)cc2)c2ccccc2)cc1 | -10.9
Cc1ccc(-c2nnc(NC(=O)c3ccc([N+](=O)[O-])o3)o2)c(C)c1 | -4.0
CCC(=O)N1[C@@H](CO)[C@@H](c2ccccc2)C12CN(Cc1ccccc1Cl)C2 | 7.6[25 µM]
CCCCC(CC)C(=O)Nc1ncc([N+](=O)[O-])s1 (stereo not drawn) | 8.2
Cc1noc(C)c1NC(=O)N(C)C[C@H]1OCc2ccccc2-c2ccccc2C(=O)N([C@@H](C)CO)C[C@H]1C | 5.6[25 µM]
N#C[C@H]1[C@H](c2ccc(C#CC3CCCCC3)cc2)[C@H](CO)N1C(=O)Nc1ccc(F)cc1 | 51.3*[25 µM]
CC=Cc1ccc2n(c1=O)C[C@@H]1[C@@H](CO)[C@H](C(=O)NCCc3ccncc3)N(CCC(F)(F)F)[C@H]21 (mixture of isomers) | -8.7[25 µM]
CNC[C@@H]1Oc2c(NS(=O)(=O)c3ccc(OC)cc3)cccc2C(=O)N([C@@H](C)CO)C[C@H]1C | -5.0
C[C@@H]1CN([C@@H](C)CO)C(=O)c2cccc(NC(=O)C3CCOCC3)c2O[C@@H]1CN(C)Cc1ccncc1 | -11.1[25 µM]
O=S(=O)(c1ccccc1)N1CC[C@@H]2[C@H](CO)Nc3ccc(-c4ccccc4F)cc3[C@@H]21 | -4.6
CN(C)S(=O)(=O)c1ccc(NC(=O)Cn2ccsc2=N)cc1 | 8.7
CCc1cc2c(=O)c(-c3ccc4c(c3)OCCO4)coc2c(CN2CCCCC2C)c1O (stereo not drawn) | 32.4*
CC(C)NC(=O)N(C)C[C@H]1Oc2ccccc2C(=O)N(C)C[C@H]1C | 1.8
O=C1C(Br)=C(c2ccccc2)C(c2ccccc2)=C1c1ccccc1 | 82.0*
COC1=CC(=O)c2c(ccc3ncnc(N)c23)C1=O | 102.6*
CCCNC(=O)C[C@H]1CC[C@@H]2[C@H](COc3ccc(NC(=O)NCCC)cc3C(=O)N2C)O1 | 18.5
SMILES | BL2 CD40 inh
Nc1ncnc(Nc2ccccn2)c1[N+](=O)[O-] | 8.4
CCN(CC)CC(C)(C)C(=O)/C=C/c1ccc(/C=C/C(=O)C(C)(C)CN(CC)CC)cc1 | 74.8*
CCCNC(=O)N(Cc1cccnc1)C[C@H]1N[C@H](CO)[C@@H]1c1ccccc1 | 6.9[25 µM]
C[C@@H]1CN([C@H](C)CO)C(=O)Cc2cc(NC(=O)Cn3cnnn3)ccc2O[C@H]1CN(C)Cc1ccc(Oc2ccccc2)cc1 | -8.7[25 µM]
C[C@H](CO)N1C[C@H](C)[C@H](CN(C)Cc2ccc(Cl)c(Cl)c2)OCc2cnnn2CCCC1=O | 5.1[25 µM]
O=C(C[C@@H]1C[C@H]2c3cc(NC(=O)NC4CCCC4)ccc3O[C@H]2[C@H](CO)O1)NCCc1ccccc1 | 1.3
COc1cccc2c1C(=O)c1c(O)c3c(c(O)c1C2=O)C[C@@](O)(C(C)=O)C[C@@H]3OC1CC(N)C(O)C(C)O1 (stereo partly drawn) | 87.2*[25 µM]
COc1ccc2c3c(n(C)c2c1)[C@H](CO)N(C(=O)NC(C)C)CC31CCN(Cc2nccs2)CC1 | -18.1[25 µM]
c1ccc2oc(C3=NNC(=NC4CC4)SC3)cc2c1 | 65.9*
CN(C)CCCCOc1ccc(F)cc1 | 9.7
